A selection: hits, their analogues and other compounds. The true share with any hit is near 2.4%.
PfGluPho inh – PfG6PD (Plasmodium falciparum) enzyme inhibition; PfGluPho enzyme, NADPH resazurin-diaphorase fluorescence; inhibition, % at 20 µM; hit rate 0.78% among 350,000;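 active means inhibition reaching at least a set limit at 20 µM in the primary screen, cut at about 59% in these data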;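 further: 0% = DMSO wells with substrate and 100% = DMSO wells lacking glucose-6-phosphate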
M18AAP inhibitor – PfM18AAP enzyme inhibition | recombinant PfM18AAP, H-Glu-NHMec fluorogenic cleavage | inhibition, % at 7.35 µM | hit rate 1.2% among 290,000 | AID 1822;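 active means inhibition above the campaign mean inhibition over all tested compounds plus 3 SD, cut at about 28% in these data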;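 further: 0% = plate median of test compound wells and 100% = 2 mM ZnCl2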
Yeast superoxide – lowers age-related superoxide in aged yeast cells | hit rate 0.18% among 330,000 | superoxide response (% of plate mean), % at 10 µM | AID 2690 | S. cerevisiae aged cells, superoxide DHE fluorescence; active compounds read low;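 active means superoxide response under a set limit, about three screen SD below normal, cut at about 65% in these data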;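 further: yeast aged for seven days with compound at 30 °C before DHE staining; 100% = average MFI of all compound-treated wells on the plate with controls excluded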
APOBEC3A inh – blocks human APOBEC3A ssDNA deamination; P31941; recombinant A3A, FAM/TAMRA ssDNA deamination fluorescence; inhibition, % at 20 µM; hit rate 0.41% among 330,000;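 active means at least 40% inhibition at 20 µM here, with at most 30% in a related deaminase screen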;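 further: plate controls were A3A with DMSO for no effect and wells lacking A3A enzyme for full effect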
Target sequence (P31941 whole entry, looked up): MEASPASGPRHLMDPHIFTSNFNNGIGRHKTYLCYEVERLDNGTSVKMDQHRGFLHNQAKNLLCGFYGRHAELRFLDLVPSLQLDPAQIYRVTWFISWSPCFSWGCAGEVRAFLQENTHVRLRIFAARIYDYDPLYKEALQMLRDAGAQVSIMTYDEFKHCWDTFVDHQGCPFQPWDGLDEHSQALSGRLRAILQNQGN
APOBEC3G inh – blocks human APOBEC3G single-stranded DNA deamination; AID 493012; recombinant A3G, ssDNA deamination FAM/TAMRA fluorescence; Q9HC16; hit rate 0.28% among 330,000; inhibition, % at 20 µM;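 active means inhibition of at least 40% at 20 µM, with no more than 30% in the related APOBEC3A deaminase screen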;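 further: plate controls were DMSO wells with A3G for no effect and wells lacking A3G enzyme for full effect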
Target sequence (Q9HC16 whole entry, looked up): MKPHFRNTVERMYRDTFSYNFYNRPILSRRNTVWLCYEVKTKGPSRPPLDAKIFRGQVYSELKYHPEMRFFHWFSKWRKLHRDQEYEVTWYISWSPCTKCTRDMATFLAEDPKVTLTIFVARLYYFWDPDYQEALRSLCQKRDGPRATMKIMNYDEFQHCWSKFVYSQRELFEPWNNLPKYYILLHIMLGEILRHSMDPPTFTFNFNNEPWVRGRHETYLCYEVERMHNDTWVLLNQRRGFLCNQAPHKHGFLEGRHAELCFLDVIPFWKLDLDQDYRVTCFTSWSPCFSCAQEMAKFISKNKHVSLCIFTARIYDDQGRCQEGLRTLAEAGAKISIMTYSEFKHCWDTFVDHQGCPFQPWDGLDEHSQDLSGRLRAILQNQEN
A3A conf – confirmation of human APOBEC3A DNA deaminase inhibitors; shares compounds with APOBEC3A inh; recombinant A3A, ssDNA deaminase UDG fluorescence assay; inhibition, % at 20 µM; hit rate 63% among 1,400;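 active means inhibition reaching a set limit, 80% of the first screen's cutoff, at 20 µM in any replicate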;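 further: plate controls were DMSO wells with A3A for no effect and wells lacking A3A enzyme for full effect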
UDG ctr A3A – UDG inhibition in APOBEC3A counter-screen; shares compounds with APOBEC3A inh; UDG counterscreen, FAM/TAMRA uracil oligo fluorescence; inhibition, % at 20 µM; 1,000 tested, under 10 active; AID 504714; call rule not given here
The depositor's hits bear a star; . = no result given.

SMILES | PfGluPho inh | M18AAP inhibitor | Yeast superoxide | APOBEC3A inh | APOBEC3G inh | A3A conf | UDG ctr A3A
C[N+]1(C2CCC3CCC2C3O)CCCC1 (stereo unspecified) | -3 | 3 | 100 | 41* | 26 | 67* | 6
CCc1n(CC(O)COCC2CC=CCC2)c2ccccc2[n+]1C (stereo unspecified) | -1 | 2 | 83 | 62* | 27 | 70* | -2
COc1cccc(OCCn2cc(C(C)=O)c3ccccc32)c1 | 19 | -1 | 108 | 48* | 7 | 14 | .
COc1ccc(OCC(=O)NCCC2=CCCCC2)c([N+](=O)[O-])c1 | -2 | 6 | 92 | -2 | -7 | . | .
COc1cc(OC)c(C(=O)N(CCc2ccccc2)Cc2ccccc2)cc1OC | 4 | 1 | 102 | 65* | -2 | 0 | -2
C[N+]1=C2CCCCCN2C(O)(c2ccccc2)C1 (stereo unspecified) | 6 | -3 | 108 | 69* | 19 | 72* | 0
COc1ccc(N2CC(C(=O)Nc3ccc(S(=O)(=O)N4CCOCC4)cc3)CC2=O)cc1 (stereo unspecified) | 14 | -10 | 97 | 48* | 9 | 26 | .
CS(=O)(=O)c1ccc(-c2nnn(CC(N)=O)n2)cc1 | 1 | -8 | 116 | 50* | 8 | 17 | .
COC(=O)C1=C(C)N(CC2CC2)C(=NCCN2CCOCC2)N[C@H]1c1ccccc1 | 4 | 2 | 108 | 71* | 22 | 68* | 1
COc1ccc(NC(=O)CSc2nc3ccsc3c(=O)n2Cc2ccccn2)c(OC)c1 | -15 | -6 | 99 | 43* | -3 | 6 | 0
CC[n+]1ccccc1/C=C1\Sc2ccc(C)cc2N1C | -2 | -10 | 101 | 54* | 24 | 84* | -3
CC(OC(=O)c1cccc([N+](=O)[O-])c1)C(=O)NCc1ccc2c(c1)OCO2 (stereo unspecified) | 7 | 1 | 97 | 49* | -4 | -6 | -3
COc1ccc2c(c1)sc(=N)n2C | -3 | 1 | 94 | 44* | 15 | 29 | .
CC(=O)N/C(=C\c1ccccc1)C(=O)OCC(=O)N(CC(C)C)c1c(N)n(Cc2ccccc2)c(=O)[nH]c1=O | -8 | . | 140 | -2 | -10 | . | .
O=C(O)c1ccc(N/N=C/c2ccc(-c3ccccc3)cc2)cc1 | -15 | -3 | . | . | . | . | .
O=C(CN1C(=O)NC2(CCCC2)C1=O)Nc1nc(-c2ccccc2)cs1 | -4 | . | 88 | 4 | 1 | . | .
C[C@H]1CN([C@@H](C)CO)C(=O)c2cc(C#CCC3CCCC3)cnc2O[C@@H]1CN(C)C(=O)CC1CC1 | 44 | . | . | . | . | . | .
Cc1ccc(C(c2c(O)nc3n(c2=O)CCS3)c2c(O)nc3n(c2=O)CCS3)cc1 | -4 | -4 | 83 | 53* | -3 | 11 | 2
Cc1ccc(N2CC(C(=O)NCc3nnnn3-c3ccc(C)c(C)c3)CC2=O)cc1 (stereo unspecified) | -1 | -1 | 102 | 52* | -3 | 6 | -14
O=C(CNS(=O)(=O)c1ccccc1)NCC(=O)OCc1ccc(Cl)cc1 | 10 | -2 | 98 | -1 | -8 | . | .
COc1ccc(-c2noc(=O)n2Cc2ccccc2Cl)cc1 | -1 | 2 | 86 | -5 | -9 | . | .
Cc1cc(SCC(=O)c2cccs2)nc2ccccc12 | -5 | 2 | 86 | -1 | -3 | . | .
CC1(NC(=O)Nc2cc([N+](=O)[O-])ccc2O)CCS(=O)(=O)C1 (stereo unspecified) | 0 | . | 103 | -2 | 0 | . | .
Cn1c(SCC(=O)N2CCOCC2)nnc1-c1ccccc1 | -14 | 7 | 91 | 54* | 24 | 0 | .
O=C(Nc1ccc(NC(=O)c2ccc(Cl)cc2Cl)cc1)c1cccs1 | -5 | 1 | 100 | 54* | 8 | 41* | -2
SMILES | PfGluPho inh | M18AAP inhibitor | Yeast superoxide | APOBEC3A inh | APOBEC3G inh | A3A conf | UDG ctr A3A
CCOc1ccc(N(CC(=O)Nc2ccccc2)S(C)(=O)=O)cc1 | 8 | 1 | 99 | 43* | 9 | 64* | -4
O=C(NC1CCCC1)C(c1ccccn1)N(C(=O)c1csnn1)c1ccc(F)cc1 (stereo unspecified) | -8 | 0 | 86 | 72* | -6 | -6 | -3
CC(/C=C/c1ccccc1)=N/NC(=O)c1nc2nc(C)cc(C)n2n1 | -6 | -2 | 98 | -5 | -5 | . | .
COc1ccc(Br)cc1CN(C)C(=O)C1=CC=CN2CCS(=O)(=O)N=C12 | -9 | . | 90 | 55* | 3 | 51* | 3
Cc1ccccc1/C=C/c1cccc[n+]1C | 5 | 3 | 99 | 84* | 15 | 69* | -3
CN(c1ccc(Br)cc1)S(=O)(=O)c1ccc2[nH]cc(C(=O)NCCN3CCOCC3)c(=O)c2c1 | -21 | 1 | 97 | 42* | 6 | -1 | .
C=CCn1nnnc1SCC(=O)Nc1cccc(C(F)(F)F)c1 | 4 | -3 | 98 | 70* | 23 | 81* | -3
CN(Cc1ccc(Cl)c(Cl)c1)C(=O)C1=CC=CN2CCS(=O)(=O)N=C12 | 4 | . | 99 | 47* | 15 | 43* | -2
CCN1CCN(c2ccc(S(=O)(=O)N3CCCCC3)cc2NC(=O)/C=C/c2ccc(OC(F)F)cc2)CC1 | 7 | . | 96 | 46* | 12 | 59* | 2
CCOc1ccc(NC(=O)CC2C(=O)N(c3ccccc3)C(=O)N2CCc2cccs2)cc1 (stereo unspecified) | -8 | -4 | 105 | 72* | -6 | -51 | -2
C/C(=N\NC(=O)Cc1csc(N2CCOCC2)n1)c1ccccc1 | 6 | 2 | 87 | 0 | -5 | . | .
COc1ccc(CSCC(=O)N/N=C/c2ccc(OCC(=O)N3CCCCC3)cc2)cc1 | 2 | 5 | 90 | 52* | 22 | 52* | -2
CC(C)CN(C(=O)CC(C)c1ccccc1)c1c(N)n(Cc2ccccc2)c(=O)[nH]c1=O (stereo unspecified) | -7 | . | 80 | 70* | 20 | 11 | .
O=C(C1CCC1)N1CCN(S(=O)(=O)c2ccc(F)cc2)CC1 | -13 | . | 99 | 46* | 17 | -1 | .
CC(/C=N/n1c(-c2cccnc2)n[nH]c1=S)=C\c1ccccc1 | 11 | 6 | 90 | -4 | 23 | . | .
CCN(CC)CCNC(=O)c1ccc(NC(=O)C2CCN(c3ncnc4sc(C)c(C)c34)CC2)cc1 | -5 | -2 | 100 | 44* | 16 | 57* | .
N#CC1=C(N)Nc2ncnn2C1c1ccc([N+](=O)[O-])cc1 (stereo unspecified) | 21 | 16 | 102 | -5 | 0 | . | .
CN(C)CCNC(=O)c1nn(C)c2c1CCc1ccccc1-2 | 10 | 0 | 104 | -2 | -5 | . | .
Cc1ccc(C(C)C)c(OCCNCCc2ccccc2)c1 | 19 | -10 | 91 | -4 | 2 | . | .
Cc1nc(Nc2ccc(Cl)cc2)c2nnn(Cc3ccccc3)c2n1 | 9 | -2 | 110 | 0 | -4 | . | .
O=C(C/C=N\OCc1ccc([N+](=O)[O-])cc1)Nc1ccc(Cl)cc1 | -4 | -14 | 101 | 3 | 4 | . | .
O=C(CNC(=O)c1sc2ccccc2c1Cl)Nc1ccccc1F | -9 | . | 132 | -4 | -8 | . | .

Screening data: PubChem, several laboratories
